Bioassay records as filed in PubChem BioAssay.
RGS7-Gao reg = RGS7-Galphao binding modulators, primary screen, biochemical, multiplexed bead flow cytometry; Guanine nucleotide-binding protein G(o) subunit alpha (Homo sapiens), P09471; actives lie on both sides; binding response (% of control), % at 10 µM; hit rate 0.35% among 220,000; AID 1439, 2008; in the data active = binding response below about 49% or above about 150%; inconclusive = no clear call, values can overlap the other calls; inactive = in between;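 also: fluorescent Galphao held in activated GDP-AlF4 state binding bead-coupled RGS7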
Target sequence (P09471 whole entry, looked up): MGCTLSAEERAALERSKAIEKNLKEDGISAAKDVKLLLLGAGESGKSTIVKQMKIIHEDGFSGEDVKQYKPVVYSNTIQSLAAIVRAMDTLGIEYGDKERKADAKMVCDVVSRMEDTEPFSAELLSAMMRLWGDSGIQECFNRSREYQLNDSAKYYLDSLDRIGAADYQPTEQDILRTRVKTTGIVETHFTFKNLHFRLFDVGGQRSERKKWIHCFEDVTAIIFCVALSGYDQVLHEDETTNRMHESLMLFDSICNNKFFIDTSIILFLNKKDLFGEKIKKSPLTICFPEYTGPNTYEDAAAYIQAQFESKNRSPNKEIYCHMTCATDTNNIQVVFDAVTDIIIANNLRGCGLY
RGS4-Gao reg = modulators of RGS4 binding to Galphao, primary screen, biochemical, multiplexed bead flow cytometry; hit rate 0.33% among 220,000; Guanine nucleotide-binding protein G(o) subunit alpha (Homo sapiens), P09471; actives lie on both sides; binding response (% of control), % at 10 µM; in the data active = binding response below about 49% or above about 150%; inactive = in between;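 also: fluorescent Galphao activated with aluminum fluoride binding bead-coupled RGS4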
Avidin bead fluor = green autofluorescence of compounds with avidin beads – biophysical, 488/530 nm, flow cytometry, artefact control, profiling panel; AID 1775, 2009; fluorescence (KMESF) at 10 µM; hit rate 0.38% among 220,000; compound fluorescence 488/530 nm; hits give high values; in the data active = fluorescence above about 47
RGS8-Gao reg = RGS8-Galphao binding modulators, primary screen, biochemical, multiplexed bead flow cytometry | Guanine nucleotide-binding protein G(o) subunit alpha (Homo sapiens), P09471 | actives lie on both sides | response (percent of control binding), % at 10 µM | hit rate 0.34% among 220,000 | AID 1423, 2008; in the data active = response below about 60% or above about 140%; inactive = in between;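 also: Galphao activated as the GDP aluminium fluoride complex binding bead-coupled RGS8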
RGS16-Gao = modulators of RGS16 binding to Galphao, primary screen, biochemical, human proteins, multiplexed bead flow cytometry. bead-based flow cytometry RGS16-Galphao binding, fluorescence; actives lie on both sides. binding response (% of control), % at 10 µM. hit rate 0.38% among 220,000. AID 1441, 2008;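 also: Galphao activated by GDP with aluminum fluoride before binding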
Target sequence (O15492 whole entry, looked up): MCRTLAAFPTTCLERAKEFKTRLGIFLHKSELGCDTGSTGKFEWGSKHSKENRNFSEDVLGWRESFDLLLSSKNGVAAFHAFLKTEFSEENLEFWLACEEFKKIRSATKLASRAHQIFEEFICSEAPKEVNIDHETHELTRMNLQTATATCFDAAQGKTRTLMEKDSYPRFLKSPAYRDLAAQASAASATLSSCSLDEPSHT
Target sequence (P09471 whole entry, looked up): as the sequence (P09471 whole entry, looked up) above
GSH bead fluor = compound fluorescence on glutathione beads, profiling panel, artefact control, biophysical, 488/530 nm, flow cytometry; AID 1776, 2009; hit rate 0.25% among 190,000; GSH beads flow cytometry, compound fluorescence 488/530 nm; hits give high values; fluorescence (KMESF) at 10 µM; in the data active = fluorescence above about 89;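 also: glutathione beads carrying GST-tagged Bcl family fusion proteins plus one bare bead set; values are compound well signal with DMSO vehicle wells as background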
RGS4-Gao HTS = modulators of RGS–Galpha-o binding, primary screen, biochemical, multiplexed beads, flow cytometry, RGS4/7/8/16/19. shares compounds with RGS16-Gao. multiplexed bead flow cytometry. RGS4–Galpha-o binding response, % at 10 µM. hit rate 99% among 1,600;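 also: fluorescently labeled Galpha-o bound to GDP with aluminium fluoride binding biotinylated RGS beads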
Avidin counter = disruption of biotin probe capture by avidin, counter-screen for RGS protein interaction modulators, biochemical, flow cytometry, bead-based | shares compounds with RGS16-Gao | streptavidin beads, fluorescein-biotin binding | 1,700 tested, under 10 active | inhibition, % at 10 µM | AID 1783, 2009;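 active = inhibition above 50%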;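 also: median green fluorescence of gated singlet beads compared with DMSO control wells; 0% = DMSO wells and 100% = complete loss of bead fluorescence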
RGS8-Gao single = RGS8-Galphao binding modulators, confirmation, biochemical, multiplexed bead flow cytometry, single concentration; shares compounds with RGS16-Gao; bead-based flow cytometry RGS8-Galphao binding, fluorescence; actives lie on both sides; binding response (% of control), % at 10 µM; hit rate 3% among 1,700; in the data active = binding response below about 72% or above about 130%; inactive = in between;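 also: Galphao activated as GDP AlF4 complex before binding bead RGS8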
RGS7-Gao confirm = RGS7-Galphao binding modulators, confirmation, biochemical, multiplexed bead flow cytometry, single concentration. shares compounds with RGS16-Gao. bead-based flow cytometry RGS7-Galphao binding; actives lie on both sides. response (percent of control binding), % at 10 µM. hit rate 7.8% among 1,700. AID 1837, 2009; in the data active = response below about 75% or above about 130%; inactive = in between;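 also: fluorescent Galphao activated with GDP and aluminum fluoride binding bead-coupled RGS7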
RGS16-Gao single = modulators of RGS16-Galphao protein binding, confirmation, biochemical, single concentration, multiplexed bead flow cytometry; shares compounds with RGS16-Gao; bead-based flow cytometry; actives lie on both sides; response (% of control binding), % at 10 µM; hit rate 4% among 1,700; in the data active = response below about 74% or above about 130%; inactive = in between;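 also: Galphao activated as the GDP aluminium fluoride complex binding bead-coupled RGS16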
RGS4-Gao confirm = modulators of RGS4-Galphao protein binding, confirmation, biochemical, single concentration, multiplexed bead flow cytometry; binding response (% of control), % at 10 µM; actives lie on both sides; AID 1840, 2009; shares compounds with RGS16-Gao; hit rate 4% among 1,700; in the data active = binding response below about 74% or above about 130%; inactive = in between
RGS19-Gao conf = regulators of RGS19-Galphao binding, confirmation, biochemical, single point, multiplexed bead flow cytometry. AID 1841, 2009. hit rate 5% among 1,700. bead-based flow cytometry RGS19-Galphao binding; actives lie on both sides. response (percent of control binding), % at 10 µM. shares compounds with RGS16-Gao; in the data active = response below about 50% or above about 160%; inactive = in between;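 also: 100% = no compound control and 0% = blank background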
Active calls of the source: *; i = inactive; ? = inconclusive; · = no result given; [ ] = dose if it differs, or a comment. Compounds with a hit are over-represented: about 1.2% of the library has one in this group of screens. Unless noted, no rule for the calls is given here.

SMILES	RGS7-Gao reg	RGS4-Gao reg	Avidin bead fluor	RGS8-Gao reg	RGS16-Gao	GSH bead fluor	Avidin counter	RGS8-Gao single	RGS7-Gao confirm	RGS16-Gao single	RGS4-Gao confirm	RGS19-Gao conf	others
CCCn1c(NCc2c[nH]c3ccccc23)nc2ccccc21	103.3	104.5	9	143.2*[activator]	315.8	48	-0.1	94.6	85.6	91.7	92.9	73.2	RGS4-Gao HTS=104.5*
O=C(COc1cccnc1[N+](=O)[O-])Nc1cc(S(=O)(=O)N2CCCCC2)ccc1Cl	?	104.8	7	99.3	99.3	·	·	·	·	·	·	·
Cc1onc(-c2ccccc2Cl)c1C(=O)Nc1ncn[nH]1	86.7	85.8	6	71.6	-1.7*	5	1.5	98.5	81.9	98.3	89.0	81.4	RGS4-Gao HTS=85.8*
O=c1oc2c(O)c(O)cc3c(=O)oc4c(O)c(O)cc1c4c23	31.0*	51.2	1	53.9*	80.5	11	·	·	·	·	·	·	RGS4-Gao HTS=51.2*
CC(C)CC(NC(=O)C(CC(C)C)NC(=O)OC(C)(C)C)C(N)=O (configuration not stated)	106.7	113.7	26	101.3	105.3	44	·	·	·	·	·	·
CC1=CC(C)(C)N(C(=O)CNC2CCCCC2)c2cc(C)ccc21	100.7	99.1	9	100.8	97.3	22	·	·	·	·	·	·
CCCc1cnc(N2CCN(S(=O)(=O)c3cccs3)CC2)nc1	?	95.5	5	95.2	95.3	·	·	·	·	·	·	·
CCOC(=O)c1ccc(NC(=O)C2(c3ccccc3)CCCC2)cc1	122.9	131.3	5	144.4*[activator]	320.8	7	·	·	·	·	·	·	RGS4-Gao HTS=131.3*
COc1ccccc1NC(=O)C1CCCCC1	158.4*[activator]	106.8	90*	97.3	99.6	26	·	·	·	·	·	·	RGS4-Gao HTS=106.8*
COc1ccccc1-n1c(=O)c2c3c(sc2n2c(=S)[nH]nc12)CCC3	103.0	100.2	10	99.4	103.4	12	·	·	·	·	·	·
CC(C)NC(=O)C1CCN(C2CCN(Cc3ccc4cccc(F)c4n3)CC2)CC1	89.6	93.9	2	95.3	93.6	8	·	·	·	·	·	·
CCOC(=O)c1sc(Nc2nc3cc4c(cc3s2)OCO4)cc1C	665.6*[activator]	582.7*[activator]	417*	170.8*[activator]	938.1*[activator]	102*	1.8	92.1	69.3*	79.8	79.9	48.0*
CC(=O)Nc1ccccc1NC(=O)c1ccc(C)c(C)c1	102.8	97.6	9	100.5	102.2	16	·	·	·	·	·	·
Nc1ccc(C(CC(=O)O)n2cccc2)cc1 (configuration not stated)	38.9*	82.6	13	72.5	95.7	7	-1.3	97.2	80.1	89.8	89.3	65.6	RGS4-Gao HTS=82.6*
CC1CC2(C)Oc3ccccc3CC2C(C)C1CNCCCN(C)C (configuration not stated)	98.4	100.2	7	100.2	101.8	15	·	·	·	·	·	·
Cc1cccn2c(CN(C)CCC3CCCCO3)c(C(=O)N3CCCCC3)nc12 (configuration not stated)	89.0	89.3	2	97.3	92.1	10	·	·	·	·	·	·
c1ccc(-c2nc3ccccc3[nH]2)nc1	157.5*[activator]	169.9*[activator]	12	154.4*[activator]	167.3	23	-0.3	98.7	101.8	98.6	99.2	109.8
COc1ccc(Oc2ccc(/C=C/C(=O)c3cccc(OC)c3)cc2[N+](=O)[O-])cc1	102	107	3	102	105	25	·	·	·	·	·	·
CCC(=O)c1ccc(OCC(=O)N2CCc3cc(OC)c(OC)cc3C2)cc1	-11.6*	-32.8*	-3	9.6*	-36.2*	28	-2.5	102.5	96.3	97.3	100.2	127.6
CCOC(=O)C1=C(C)NC(=O)CC1c1cc(OC)c(OC)cc1Br (configuration not stated)	100.0	96.6	8	98.5	98.0	13	·	·	·	·	·	·
COc1ccc(C(=O)C[n+]2ccc3c(c2)nc(-c2cc(OC)c(OC)cc2OC)n3C)cc1	67.7	74.8	5	61.0	17.8*	17	0.7	102.2	104.8	102.1	101.1	97.5	RGS4-Gao HTS=74.8*
CCOC(=O)C1CCCN(C(=O)c2ccc3c(c2)N(Cc2ccccc2)C(=O)c2ccccc2S3=O)C1 (configuration not stated)	93.0	96.8	11	97.5	94.1	11	·	·	·	·	·	·
Cn1c(-c2ccccc2)c(/C=N/NC(=O)c2ccc(O)cc2)c2ccccc21	?	92.2	3	94.1	93.3	·	·	·	·	·	·	·
N#CC(C(=O)Nc1cccc(Cl)c1)=C1Nc2ccccc2N1	101.8	108.8	34	100.8	103.6	17	·	·	·	·	·	·
CC(C)C1Oc2cc3oc(=O)ccc3cc2C1=O (configuration not stated)	50.4	56.1	4	57.3*	5.7*	23	-1.3	106.5	104.6	106.1	103.5	97.5	RGS4-Gao HTS=56.1*
COc1ccc([N+](=O)[O-])cc1NC(=O)Cc1ccc(C)cc1	78.6	84.3	6	68.1	-0.2*	9	1.1	102.2	99.8	99.0	101.9	86.2	RGS4-Gao HTS=84.3*
